# Experimental data as given in PubChem BioAssay (NCI).
# Several values for one entry are separate records, joined by “and”; a condition that tells them apart may be missing. Identical values can stand only once. This is part of a sample that, as a whole, favours compounds with a hit. Of some 83,000 tested, about 20% had one in any assay.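 How to read the values: 0–100, growth inhibition (40 = 60% inhibited); 0, no net growth; -100 to 0, cell death (-40 = 40% of starting cells died; -100 = all dead).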 Activity calls are given as the source filed them. Rule for the calls: active = growth percent below 10; inactive = the rest.
# System: UACC-62 melanoma
# Experiment: NCI-60 one-dose screen, 48 h (100 = growth as untreated, 0 = no growth, -100 = all killed)
# Details: 10 µM unless noted
row,SMILES,growth
1,COc1ccc2c3c(c(=O)n(C)c2c1OC)C=CC(C)(C)O3,0.949% [100 µM] (active) and 6.15% [100 µM] (active)
2,N#CC1=C(N)OC(c2cccc([N+](=O)[O-])c2)C1(C#N)C#N (centres undefined),-52.1% [100 µM] (active) and -93.7% [100 µM] (active)
3,O=C1N(c2ccccc2)N=C2c3ccncc3C3=NN(c4ccccc4)C(=O)C123 (centres undefined),59.9% [100 µM] (inactive) and 10.7% [100 µM] (inactive)
4,CC(O)c1cc2c(s1)C(=O)c1ccsc1C2=O (centres undefined),-61.7% [100 µM] (active) and -100% [100 µM] (active)
5,CC12CCC3c4cc(Br)c(O)c(Br)c4CCC3C1CCC2O (centres undefined),7.01% [100 µM] (active) and -44.7% [100 µM] (active)
6,CC(=O)NC(CS/N=N/c1nc[nH]c1C(N)=O)C(=O)O (centres undefined),-5.07% [100 µM] (active) and 0.469% [100 µM] (active)
7,CC(C)=CCC/C(C)=C/CC/C(C)=C/CC/C(C)=C/C=C/C=C(\C)CC/C=C(\C)CC/C=C(\C)CCC=C(C)C,75.8% [100 µM] (inactive) and 45% [100 µM] (inactive)
8,C=C1C(=O)OC2/C=C(\CO)C(OC(C)=O)CC(O)/C(C)=C/C(OC(=O)C(C)CC)C12 (centres undefined),-85.5% [100 µM] (active) and -98.8% [100 µM] (active)
9,COC(=O)c1ccc(CCc2cc(O)c(Br)cc2O)cc1,-96.8% [100 µM] (active) and -100% [100 µM] (active)
10,CCC1CC(C)C(O)/C=C/C=C/CC(C)OC(=O)CC(O)C(OC)C1OC1OC(C)CC(O)(C(C)=O)C1O (centres undefined),67.6% [100 µM] (inactive) and 33.4% [100 µM] (inactive)
11,C=C1CC(O)C2C(=C)C(=O)OC2C2C(C)C(=O)CC12 (centres undefined),-89.7% [100 µM] (active) and -97.7% [100 µM] (active)
12,O=C1C=C(Nc2ccc(S(=O)(=O)Nc3nccs3)cc2)c2ccccc2C1=O,-46.1% [100 µM] (active) and -88.9% [100 µM] (active)
13,COC(=O)C(=O)C(C(=O)C(=O)Nc1ccccc1C(=O)OC)c1nc2ccc(C(=O)c3ccccc3)cc2[nH]c1=O (centres undefined),54.3% [100 µM] (inactive) and 12.8% [100 µM] (inactive)
14,Nc1nc(Nc2cc(F)c(Cl)c(F)c2)cc(=O)[nH]1,85.2% [100 µM] (inactive) and -90.5% [100 µM] (active)
